Results published in PubChem BioAssay (NCI).
Compounds without any hit were thinned out: in the full panel of roughly 79,000, 15% have a hit. Calls of active or inactive are those of the source. Cut-off read from the data, not from the text of the source: active = growth inhibition above about 70%; inactive = the rest.

Tests used:
[1] = NCI Yeast Anticancer Drug Screen. Data for the rad52 strain (AID 147);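 note: 0% = growth of vehicle-treated control cultures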; conditions: S. cerevisiae rad52 mutant growth inhibition, active compounds read high
Procedure, shortened: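 Inhibition of yeast growth, referenced to vehicle controls, was the measured output for a strain with defective DNA damage repair.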

[2] = NCI Yeast Anticancer Drug Screen. Data for the wt1 strain (AID 149);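 note: 0% = growth of vehicle-treated wt1 cultures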; conditions: S. cerevisiae wt1 strain (SPY 50644) growth inhibition, active compounds read high
Procedure, shortened: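 Readout: yeast growth inhibition, normalised to vehicle controls, in the wt1 strain exposed to test compounds.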

[3] = NCI Yeast Anticancer Drug Screen. Data for the rad50EPP+ strain (AID 151);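 note: 0% = growth of vehicle-treated control cultures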; conditions: S. cerevisiae rad50 mutant strain, active compounds read high
Procedure, shortened: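 Genetically defined yeast (rad50EPP+, DNA damage repair alteration) is grown with compound, and inhibition of growth is expressed relative to vehicle-treated controls.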

[4] = NCI Yeast Anticancer Drug Screen. Data for the mgt1 strain (AID 153); conditions: S. cerevisiae mgt1 mutant growth inhibition, active compounds read high
Procedure, shortened: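 In the mgt1 strain, test compounds were added and growth inhibition was determined relative to vehicle-treated controls.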

[5] = NCI Yeast Anticancer Drug Screen. Data for the rad50 strain (AID 155);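 note: 0% = growth of vehicle-only cultures of the same strain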; conditions: S. cerevisiae rad50 strain growth inhibition, active compounds read high
Procedure, shortened: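 Compounds were tested on a yeast strain with an engineered DNA damage repair alteration; the reported value is growth inhibition normalised to vehicle treatment.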

[6] = NCI Yeast Anticancer Drug Screen. Data for the mec2-1 strain (AID 157); conditions: S. cerevisiae mec2-1 strain, active compounds read high
Procedure, shortened: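 Each compound was tested on mec2-1 yeast, a strain altered in DNA damage repair or cell cycle control. Growth inhibition is reported relative to vehicle.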

[7] = NCI Yeast Anticancer Drug Screen. Data for the rad14 strain (AID 159);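 note: 0% = growth of vehicle-treated control cultures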; conditions: S. cerevisiae rad14 strain growth inhibition, active compounds read high
Procedure, shortened: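 Compound-treated yeast with a defined DNA-repair lesion; growth inhibition normalised to vehicle-treated cultures.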

[8] = NCI Yeast Anticancer Drug Screen. Data for the sgs1 mgt1 strain (AID 161);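 note: 0% = growth of cultures given vehicle only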; conditions: S. cerevisiae sgs1 mgt1 strain, active compounds read high
Procedure, shortened: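 Mutant yeast exposed to compound; growth scored against vehicle-only wells.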

[9] = NCI Yeast Anticancer Drug Screen. Data for the CLN2oe strain (AID 163);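 note: 0% = growth of vehicle-only control cultures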; conditions: S. cerevisiae CLN2oe strain, active compounds read high
Procedure, shortened: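 First, the altered yeast strain was treated with each compound; second, its growth was measured; finally, inhibition was derived by comparison with vehicle controls.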

[10] = NCI Yeast Anticancer Drug Screen. Data for the cln2 rad14 strain (AID 165);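 note: 0% = growth equal to vehicle treated cultures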; conditions: S. cerevisiae cln2 rad14 strain, active compounds read high
Procedure, shortened: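 Test compounds were added to cln2 rad14 yeast cultures; inhibition of growth was then determined by comparison with vehicle treatment.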

[11] = NCI Yeast Anticancer Drug Screen. Data for the bub3 strain (AID 167); conditions: S. cerevisiae bub3 mutant strain, active compounds read high
Procedure, shortened: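 Growth of a checkpoint-deficient yeast mutant is measured after compound exposure. Values represent inhibition relative to vehicle.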

[12] = NCI Yeast Anticancer Drug Screen. Data for the wt2 strain (AID 169);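 note: 0% = growth of vehicle-treated yeast cultures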; conditions: S. cerevisiae wt2 strain growth inhibition, active compounds read high
Procedure, shortened: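 The panel's yeast strains carry defined changes in DNA repair or cell cycle genes. Each strain is grown with compound, and growth loss is scored relative to vehicle.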

[13] = NCI Yeast Anticancer Drug Screen. Data for the mlh1 strain (AID 171);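 note: 0% = growth of vehicle-treated control cultures of the same strain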; conditions: S. cerevisiae mlh1 strain growth inhibition, active compounds read high
Procedure, shortened: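 Inhibition values reflect reduced yeast growth in the presence of compound, referenced to vehicle controls, using a strain chosen for its alteration in DNA repair or cell cycle control.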

[14] = NCI Yeast Anticancer Drug Screen. Data for the sgs1 strain (AID 173);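 note: 0% = growth of vehicle-only control cultures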; conditions: S. cerevisiae sgs1 mutant, active compounds read high
Procedure, shortened: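 Vehicle-treated cultures served as reference for growth inhibition of a yeast strain altered in DNA damage repair or cell cycle control after compound exposure.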

[15] = NCI Yeast Anticancer Drug Screen. Data for the mlh1 rad18 strain (AID 175); conditions: S. cerevisiae mlh1 rad18 strain growth inhibition, active compounds read high
Procedure, shortened: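 Inhibition values reflect reduced growth of mutant yeast versus vehicle-treated controls following compound exposure; the mutations affect DNA damage repair.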

[16] = NCI Yeast Anticancer Drug Screen. Data for the rad18 strain (AID 177); conditions: S. cerevisiae rad18 mutant growth inhibition, active compounds read high
Procedure, shortened: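 Steps: expose repair-mutant yeast to compound; measure growth; express as inhibition relative to vehicle control.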

[17] = at 5.0 µM (retest, dose inferred, filed as 0.5)
[18] = at 50.0 µM (retest, dose inferred, filed as 5.0)

Measured: growth inhibition

COc1cc(C2c3cc4c(cc3OC(Nc3ccccc3)C2C)OCO4)cc(OC)c1O (stereo not drawn)
inactive: [1]; at 1.2 µM 1% | [1]; at 3.7 µM 2% | [1]; at 11.0 µM 0% | [1]; at 33.0 µM 2% | [2]; at 1.2 µM 1% | [2]; at 3.7 µM -1% | [2]; at 11.0 µM 2% | [2]; at 33.0 µM 0% | [2]; at 100.0 µM 30% | [3]; at 1.2 µM -1% | [3]; at 3.7 µM -3% | [3]; at 11.0 µM 1% | [3]; at 33.0 µM 1% | [3]; at 100.0 µM 0% | [4]; at 1.2 µM -1% | [4]; at 3.7 µM -3% | [4]; at 11.0 µM -3% | [4]; at 33.0 µM 15% | [4]; at 100.0 µM 38% | [5]; at 1.2 µM 2% | [5]; at 3.7 µM 2% | [5]; [17] -3% | [5]; at 11.0 µM 2% | [5]; at 33.0 µM 2% | [5]; [18] 64% | [6]; at 1.2 µM 0% | [6]; at 3.7 µM 1% | [6]; [17] -5% | [6]; at 11.0 µM 1% | [6]; at 33.0 µM 1% | [6]; at 50.0 µM 36.1% | [6]; at 100.0 µM 67% | [7]; at 1.2 µM 1% | [7]; at 3.7 µM 1% | [7]; at 11.0 µM 4% | [7]; at 33.0 µM 5% | [7]; at 100.0 µM 51% | [8]; [17] -3% | [8]; [18] 6% | [8]; at 50.0 µM 58.7% | [9]; at 1.2 µM 1% | [9]; at 3.7 µM 0% | [9]; at 11.0 µM 1% | [9]; at 33.0 µM 0% | [9]; at 100.0 µM 39% | [10]; [17] 3% | [10]; [18] 52% | [10]; at 50.0 µM 6.9% | [11]; at 1.2 µM -1% | [11]; at 3.7 µM -5% | [11]; [17] 11% | [11]; at 11.0 µM -1% | [11]; at 33.0 µM 0% | [11]; [18] 51% | [11]; at 50.0 µM 43.8% | [11]; at 100.0 µM 41% | [12]; at 1.2 µM -1% | [12]; at 3.7 µM -2% | [12]; at 11.0 µM -1% | [12]; at 33.0 µM 0% | [12]; at 100.0 µM 68% | [13]; at 1.2 µM -3% | [13]; at 3.7 µM -1% | [13]; at 11.0 µM 0% | [13]; at 33.0 µM -3% | [13]; at 100.0 µM 61% | [14]; at 1.2 µM -1% | [14]; at 3.7 µM 0% | [14]; at 11.0 µM 0% | [14]; at 33.0 µM 2% | [14]; at 100.0 µM 65% | [15]; [17] -1% | [16]; at 1.2 µM 0% | [16]; at 3.7 µM -1% | [16]; at 11.0 µM -7% | [16]; at 33.0 µM 1%
active: [1]; at 100.0 µM 86% | [5]; at 50.0 µM 77% | [5]; at 100.0 µM 86% | [6]; [18] 78% | [15]; [18] 99% | [15]; at 50.0 µM 92.5% | [16]; at 100.0 µM 92%
